Hits are enriched below; roughly 2.2% of the tested compounds scored in any of these assays.
IL-2 act = IL-2 activation. IL-2 activation reporter assay, cell-based qHTS; stimulated with anti-CD3/CD4/CD28 beads; in transgenic mouse T cells. 360,000 tested, 0.065% active. activation, % (series mostly up to about 46 µM); in the data active = activation above about 50%; inconclusive = mostly about 30% to 49%; also: 0% is about no effect
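First, unstimulated transgenic mouse T cells were exposed to compound for 60 min. Next, anti-CD3/anti-CD4-coated beads with anti-CD28 were added. Finally, after 18 h at 37 degrees C, EGFP and DsRed were imaged.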
IDH1 R132H inh = inhibitors of human mutant IDH1 R132H; Potency, µM (doses to about 76.6 µM), for the others: top-dose activity change, negative = inhibition, most hits filed as inhibitors; 390,000 tested, 0.093% active; IDH1-R132H enzyme, NADPH consumption, diaphorase/resazurin fluorescence; also: potency is read from the fitted curve at half-maximal effect; % is scaled to controls: 0 for no effect and ±100 for the full control effect; nearly all actives have a fitted effect of over 65% in size
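IDH1-R132H (0.5 ug/mL dispensed) in pH 7.5 Tris buffer was preincubated 30 min with compound, then given a substrate mix of 0.016 mM NADPH and 2 mM alpha-KG for 80 min at room temperature; remaining NADPH was read by diaphorase/resazurin fluorescence.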
BRCA1 expr up = increases BRCA1 expression. MCF7-BRCA1-FFLuc reporter, luminescence, 48 h; response scale: scaled: vehicle 0%, 10 µM genistein 100%. Potency, µM (titrated, usually from 46.1 µM), inactives show at the top dose activation, hits mostly activators. 380,000 tested, 1.1% active. AID 624202; also: potency is read from the fitted curve at half-maximal effect; nearly all actives have a fitted effect of over 80% in size
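Reporter cells (MCF7, BRCA1 promoter-firefly luciferase) received library compounds across a concentration series for 48 h. End-point luminescence was measured and concentration-effect curves derived after normalization.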
TrxR1 substrate = rat thioredoxin reductase 1 substrate activity; purified TrxR1 substrate turnover, NADPH consumption readout; Potency, µM (highest dose often 114 µM), for the others: top-dose activity change, negative = substrate turnover; AID 588456; 390,000 tested, 0.01% active; O89049; also: potency is read from the fitted curve at half-maximal effect; % is scaled to controls: 0 for no effect and ±100 for the full control effect; nearly all actives have a fitted effect of over 50% in size
Target sequence (O89049 whole entry, looked up): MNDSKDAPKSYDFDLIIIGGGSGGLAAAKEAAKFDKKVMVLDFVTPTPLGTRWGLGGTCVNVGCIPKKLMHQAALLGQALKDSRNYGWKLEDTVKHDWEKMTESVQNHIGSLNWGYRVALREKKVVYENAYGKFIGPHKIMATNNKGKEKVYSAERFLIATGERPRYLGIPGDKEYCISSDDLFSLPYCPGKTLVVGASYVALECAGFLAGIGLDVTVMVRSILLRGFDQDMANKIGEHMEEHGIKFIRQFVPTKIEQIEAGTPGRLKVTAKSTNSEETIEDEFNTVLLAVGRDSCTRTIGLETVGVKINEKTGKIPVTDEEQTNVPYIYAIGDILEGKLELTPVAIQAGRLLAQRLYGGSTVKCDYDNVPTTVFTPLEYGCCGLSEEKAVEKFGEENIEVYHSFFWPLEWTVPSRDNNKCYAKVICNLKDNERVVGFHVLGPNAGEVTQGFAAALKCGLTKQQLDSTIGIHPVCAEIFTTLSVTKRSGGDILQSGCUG
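Rat TrxR1, dispensed at 90 nM, was prereduced with 400 uM NADPH (final) for 5 min at ~22 deg C, then incubated with compound 15 min before 400 uM selenite. A first-read NADPH fluorescence drop versus no-compound background flagged substrates.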
Giardia killer = Giardia lamblia killing; Giardia lamblia trophozoite viability; activity change, % at 7.66 µM, hits read low; 340,000 tested, 0.15% active; in the data active = activity change below about -80%; inconclusive = between about -30% and that limit;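 also: parasites exposed to compound for two days anaerobically before the ATP read; % is scaled to controls: 0 for no effect and ±100 for the full control effect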
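Anaerobic 48 hrs incubation at 37 deg C of 100 trophozoites/well with test compounds; ATPLite 1-Step luminescence, 15-30 min RT, reports cellular ATP as viability.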
rTrxR1 inhibitor = rat TrxR1 inhibition | recombinant rTrxR1, NADPH fluorescence consumption, selenite substrate | Potency, µM (titrated, usually from 114 µM), inactives show at the top dose activity change, negative = inhibition, hits mostly inhibitors | 390,000 tested, 1% active | O89049 | AID 588453; also: potency is read from the fitted curve at half-maximal effect; % is scaled to controls: 0 for no effect and ±100 for the full control effect; nearly all actives have a fitted effect of over 65% in size
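Rat TrxR1 (90 nM in the dispensed reagent) was pre-reduced with 400 uM NADPH for 5 min at room temperature, then incubated with compound for 15 min. After 400 uM selenite was added, NADPH fluorescence (Ex 340/Em 450 nm) was followed for 8 min.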
Active calls of the source: *; i = inactive; ? = inconclusive; nt = no result shown; ! = repeats disagree; [ ] = remark or other dose. Unless noted, calls follow the shape of the dose curve; as a rule, active = well fitted curve in the direction sought with a large enough effect; inconclusive = small, poorly fitted or top-dose-only effect, or another doubt; inactive = no such curve, though single readings can be large; an effect the other way counts as inactive or inconclusive.

SMILES	IL-2 act	IDH1 R132H inh	BRCA1 expr up	TrxR1 substrate	Giardia killer	rTrxR1 inhibitor
CC1(C)CC(=O)C(C(C2=C(O)CC(C)(C)CC2=O)c2cccs2)C(=O)C1 (configuration not stated)	-4	7%	-5%	0%	-19	6.3µM*
COc1ccc(/C=C2\C(=O)NC(=O)c3ccccc32)cc1OC	0	2%	-32%	-6%[11.4 µM]	-3	-22%[11.4 µM]
CCOC(=O)c1c(NC(=O)CSc2cn(CCNC(=O)c3ccc(OC)cc3)c3ccccc23)sc2c1CCC2	nt	-9%	-6%	10%[11.4 µM]	nt	22%
Cc1[nH]n(S(=O)(=O)c2ccccc2)c(=O)c1N=Nc1cccc(Cl)c1	-1	4%	-27%	3%[57.1 µM]	?	1%[57.1 µM]
CCOc1cc(C2Nc3cccc4cccc(c34)N2)ccc1O	2	14%	-20%	3%	0	25µM*
CCOc1ccccc1NC1(c2ccccc2)C(=O)c2ccccc2C1=O	nt	12%	14%	2%	nt	34%
COc1ccc(CN(CCCN)c2ccc(Br)cn2)cc1	nt	nt	-49%	6%	11	-7%
COc1ccc(CN2C(=O)CS/C2=N/N=C/c2ccccc2)cc1	0	3%	4µM*	3%	33	35%
CCOc1ccc(N(CC(=O)Nc2cccc(Br)c2)S(C)(=O)=O)cc1	0	0%	36%	-10%	13	-3%
CCOc1ccc(N=Nc2c(N)[nH][nH]c2=O)cc1	1	1%	5µM*	3%[11.4 µM]	-5	1%[11.4 µM]
Cc1ccc(-c2cc3c(n2-c2ccc(F)cc2)CC(C)(C)CC3=O)cc1	nt	-8%	nt	0%	nt	30%
Cc1cccc(Nc2nc(-c3ccc4c(c3)OCCO4)cs2)c1	0	2%	?	-11%	-4	-8%
COc1ccc(NC(=O)Nc2ccccn2)cc1OC	-1	10%	13µM*	-2%	19	12%
CC(=O)Nc1ccc(C=CC=Cc2cccc([N+](=O)[O-])c2)cc1	-7	5%	5µM*	-6%[57.1 µM]	-7	-56%[57.1 µM]
O=C(N/N=C/C=C\c1ccco1)c1cccs1	1	2%	7.1µM*	-3%[57.1 µM]	15	?
Clc1ccc(CCNC(c2ccc(Cl)cc2)c2nnc(-c3ccccc3)o2)cc1 (configuration not stated)	nt	-3%	nt	-2%	nt	7%
CN(C)c1ccc(/C=C/N2C=CCc3c2ccc2ccccc32)cc1	nt	nt	nt	3%	nt	-10%
COC(=O)Cc1c(C)c2cc3c(c(C)c2oc1=O)OCN(CCc1ccccc1F)C3	nt	12%	nt	433%	nt	?
CC(C)c1ccc(Cn2cnc3c(cnn3C(C)(C)C)c2=O)cc1	nt	nt	nt	-10%	nt	-1%
CN(C)c1ncnc2c1ncn2-c1ccccc1	-3	4%	11µM*	10%[57.1 µM]	-10	25%[11.4 µM]
Cc1ccc(Nc2c(-c3ccncc3)nc3ccc(C)cn23)cc1	nt	-10%	nt	5%	nt	9%
C=C1C(=O)O[C@@H]2[C@H]1CC[C@H](C)[C@]1(O)CCC(=O)[C@@]21C	-4	-7%	-52%	4%	-22	6%
O=C(/C=C/c1ccco1)Nc1ccc(F)cc1	nt	nt	nt	1%[57.1 µM]	nt	?
CCc1ccccc1Nc1nn2c(=O)c3ccc(C(=O)NCc4cccs4)cc3nc2s1	nt	3%	nt	7%[57.1 µM]	nt	18%[57.1 µM]
CCOc1ccc(-c2nnc(-c3cccs3)o2)cc1	2	5%	-4%	101%	-2	71%
SMILES	IL-2 act	IDH1 R132H inh	BRCA1 expr up	TrxR1 substrate	Giardia killer	rTrxR1 inhibitor
COCCn1c(C)cc(/C=C2/SC(=O)N(C(C)C(=O)OC)C2=O)c1C (configuration not stated)	0	5%	?	-5%	?	6%
O=c1[nH]c2ccccc2nc1/C=C/c1ccccc1	0	10%	4µM*	5%[57.1 µM]	?	17%[57.1 µM]
CN1CCN(c2nc(-c3cc4ccccc4o3)cs2)CC1	0	2%	54%	2%	-4	6%
Clc1ccc(-n2ncc3c(NCc4ccccn4)ncnc32)cc1	2	-3%	10µM*	8%[57.1 µM]	8	6%[57.1 µM]
Cn1cccc1C(=O)OCC(=O)N1CCc2ccccc21	0	-7%	10µM*	4%	-3	13%
Cc1ccc(NC(=O)CN2C(=O)S/C(=C\c3cc(Cl)c(OCC(=O)O)c(Cl)c3)C2=O)cc1	0	37µM*	0%	-6%	9	-12%
Cc1ccc(OC(=O)c2ccc3nc(C)sc3c2)cc1	394*	0%	0%	7%[57.1 µM]	-13	8%[57.1 µM]
Cc1ccc(N2C(=NC(=O)c3ccccc3)SC3CS(=O)(=O)CC32)cc1 (configuration not stated)	-3	0%	-19%	-9%	9	-11%
C=CCSc1nnc(N2C(=O)C(O)=C(C(=O)c3ccco3)C2c2ccccc2F)s1 (configuration not stated)	0	25%	18%	-14%	-30	50µM*
N=c1c(S(=O)(=O)c2ccc(Br)cc2)cc2c(=O)n3ccccc3nc2n1C1CCCC1	-1	-6%	-17%	22%	6	2%
Cc1cc(N/N=C/c2ccncc2)nc2ccccc12	-1	0%	5.6µM*	-5%	7	1%
S=C(NCCc1c[nH]c2ccccc12)NC1CCCCC1	0	0%	11µM*	-4%	0	16%[57.1 µM]
O=S(=O)(c1ccc(Br)cc1)c1nc(-c2ccco2)oc1SCc1ccccc1Cl	nt	-14%	nt	14%	nt	-25%
O=C(Nc1ccc2oc(=O)ccc2c1)c1cc2ccccc2o1	0	9%	2.5µM*	35%	-11	4%
CCSc1ccccc1C(=O)Nc1cc(OC)c(OC)c(OC)c1	-2	12%	-17%	-3%[57.1 µM]	-7	21%[57.1 µM]
O=C(Nc1sc2c(c1C(=O)NCC1CCCO1)CCC2)c1cc(=O)c2cc(Cl)ccc2o1 (configuration not stated)	nt	7%	nt	9%	nt	17%
CN(Cc1ccccc1)C(=O)c1ccccc1C(=O)OCC(=O)N(Cc1ccccc1)C(C)(C)C	0	-7%	-11%	-9%	9	9%
Cc1c(C(=O)OCC(=O)N2CCCC(C)C2)oc2ccccc12 (configuration not stated)	-1	4%	10µM*	6%[57.1 µM]	3	5%[57.1 µM]
O=C(CCS(=O)(=O)Cc1ccccc1)Nc1ncc([N+](=O)[O-])s1	-3	-10%	8.9µM*	-5%	?	?
CCOC(=O)c1cc(-c2ccccc2)n(-c2cccc(C(=O)Nc3cccc(F)c3)c2)c1C	nt	13%	nt	3%[57.1 µM]	nt	9%[57.1 µM]
CCOc1cnc(-c2ccc(OC)cc2)o1	-1	3%	7.9µM*	20%	-16	16%[57.1 µM]
CCOc1ccc(CCNC(=O)c2c3c(nc4ccccc24)C(=O)N(C2CCCCC2)C3)cc1	nt	-12%	nt	-4%[57.1 µM]	nt	8%[57.1 µM]
COc1ccc(CNc2ncnc3nc[nH]c23)cc1	nt	nt	37%	4%	-15	7%

Source: PubChem BioAssay (National Center for Advancing Translational Sciences (NCATS))
